Results on 103 compounds are retold here after ChEMBL document CHEMBL1201862, “PubChem BioAssay data set” (2004).

Each structure is given as a SMILES string. The campaign covered roughly 400,000 compounds. About 2,100 (0.53%) were called active. Inconclusive results (about 14%) are left out. No rule for the calls is given here. Only a selection was taken, and actives are over-represented in it overall.

Chain of Ataxin-2 (Homo sapiens) (Q99700 whole entry): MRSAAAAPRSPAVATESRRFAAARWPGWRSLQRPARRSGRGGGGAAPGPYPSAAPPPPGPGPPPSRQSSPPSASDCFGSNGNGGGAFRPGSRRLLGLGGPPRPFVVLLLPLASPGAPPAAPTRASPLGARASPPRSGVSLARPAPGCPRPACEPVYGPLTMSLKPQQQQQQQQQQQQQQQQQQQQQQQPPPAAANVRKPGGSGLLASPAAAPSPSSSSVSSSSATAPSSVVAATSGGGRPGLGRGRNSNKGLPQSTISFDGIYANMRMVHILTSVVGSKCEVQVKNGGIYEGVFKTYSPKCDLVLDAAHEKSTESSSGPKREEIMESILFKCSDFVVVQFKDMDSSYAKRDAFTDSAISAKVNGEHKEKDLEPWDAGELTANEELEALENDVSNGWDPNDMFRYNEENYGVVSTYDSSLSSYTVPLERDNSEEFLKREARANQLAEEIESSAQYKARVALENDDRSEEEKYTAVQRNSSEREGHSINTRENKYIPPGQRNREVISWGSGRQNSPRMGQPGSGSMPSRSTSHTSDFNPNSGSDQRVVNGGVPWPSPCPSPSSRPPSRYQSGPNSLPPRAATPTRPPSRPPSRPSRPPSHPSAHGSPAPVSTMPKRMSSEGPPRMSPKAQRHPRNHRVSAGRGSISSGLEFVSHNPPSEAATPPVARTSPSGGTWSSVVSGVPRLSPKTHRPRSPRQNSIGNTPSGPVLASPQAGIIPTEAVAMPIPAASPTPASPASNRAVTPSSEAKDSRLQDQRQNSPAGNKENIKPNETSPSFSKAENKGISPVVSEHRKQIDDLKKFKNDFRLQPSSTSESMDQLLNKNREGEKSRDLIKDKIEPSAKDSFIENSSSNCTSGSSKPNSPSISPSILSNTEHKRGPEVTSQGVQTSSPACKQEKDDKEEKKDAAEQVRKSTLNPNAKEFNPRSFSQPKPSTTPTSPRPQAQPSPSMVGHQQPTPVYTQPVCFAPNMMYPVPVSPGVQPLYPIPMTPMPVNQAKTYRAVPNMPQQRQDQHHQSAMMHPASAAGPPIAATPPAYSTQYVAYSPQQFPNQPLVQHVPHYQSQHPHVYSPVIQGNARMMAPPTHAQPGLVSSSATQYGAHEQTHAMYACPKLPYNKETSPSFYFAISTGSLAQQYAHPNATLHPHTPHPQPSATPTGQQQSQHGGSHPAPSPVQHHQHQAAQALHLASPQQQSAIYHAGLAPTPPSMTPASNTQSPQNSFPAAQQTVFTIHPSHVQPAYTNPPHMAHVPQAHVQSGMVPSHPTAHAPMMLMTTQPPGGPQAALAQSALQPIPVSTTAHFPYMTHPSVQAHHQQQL

This test addresses Ataxin-2 (Homo sapiens) (UniProt Q99700). The test can be described thus: qHTS for Inhibitors of ATXN expression. The class given is functional. (In general: Quantitative high-throughput screening tests each substance at several concentrations.)
Consider `CC(NC(=O)c1cc2c(=O)n3ccccc3nc2n(C(C)C)c1=N)c1ccccc1` (stereo not drawn), for which the Potency entry is “inactive”.

Consider `CC[C@@]1(c2ccccc2OC)ON(c2ccccc2C(F)(F)F)C1=O`, for which the Potency was 22.4 µM (active).

Turning to `CCCCN(C)Cc1cc(=O)oc2cc3c(cc12)CCCC3`, the Potency entry was “inactive”.

With `COc1ccc(/C=C/CN2CCCC(CCC(=O)NCc3ccc(F)c(F)c3)C2)cc1` (stereo not drawn), the Potency result is “inactive”.

For the compound `CCN(CC)CCCNC(=O)CSc1nc(C)cc(C)n1`, the Potency entry is “inactive”.

`COc1ccccc1NC(=O)c1ccc(-n2ccnc2)c([N+](=O)[O-])c1`: the Potency result was “inactive”.

With `O=C1CCCc2nc3c(cc21)C(O)Oc1c-3ccc2ccccc12` (stereo not drawn), the Potency result is “inactive”.

With `O=C(c1cc2cc(Cl)ccc2[nH]1)N1CCc2ccccc2C1`, the Potency result is “inactive”.

For the compound `COc1ccc(CCN(Cc2cc3cc(C)ccc3nc2O)C(C)=O)cc1OC`, the Potency result is “inactive”.

Regarding `Cc1c(CCC(=O)NCCCN2CCCC2=O)c(=O)oc2c(C)c(O)ccc12`, the Potency result was “inactive”.

`COc1ccccc1/C=C/C(=O)NCC(=O)N=Nc1c(O)[nH]c2ccccc12`: the Potency entry was “inactive”.

With `CCN(CC)c1nc(-c2ccccc2)ncc1S(=O)(=O)c1ccc(C)cc1`, the Potency entry was “inactive”.

`COC(=O)c1c(NC(=O)c2ccc(N(C)S(=O)(=O)c3ccc(C)cc3)cc2)sc2c1CCCC2`: the Potency entry is “inactive”.

`Cc1cc(NC(=O)Nc2ccc(OCc3ccccc3)cc2)n(C)n1`: the Potency entry was “inactive”.

As for `N#Cc1c(N)n(CCCN2CCOCC2)c2nc3ccccc3nc12`, the Potency entry is “inactive”.

`COC(=O)CCCC(=O)NC1CCCc2c1cnn2-c1ccc(F)cc1F` (stereo not drawn): the Potency result was “inactive”.

For the compound `C[C@@H](C[C@@H](O)[C@H](O)C(C)(C)O)[C@@H]1CC[C@]2(C)C3=CC[C@H]4C(C)(C)C(=O)CC[C@]4(C)[C@H]3CC[C@@]12C`, the Potency is 39.8 µM (active).

Consider `Cc1c(-c2ccc(Cl)cc2)c(=O)oc2c(CN3CCN(CCO)CC3)c(O)ccc12`, for which the Potency result is “inactive”.

In the case of `COC(=O)N/N=C/c1cccc(OC(=O)c2ccc3c(c2)OCO3)c1`, the Potency entry is “inactive”.

For `COc1ccc(-c2noc(CSc3nnc(Cc4ccccc4)n3-c3ccc(F)cc3)n2)cc1`, the Potency was 39.8 µM (active).

On to `Cc1ccc(C2(c3ccc(C)cc3)CC2C(=O)Nc2ccc([N+](=O)[O-])cc2O)cc1` (stereo not drawn), for which the Potency was 20 µM (active).

Regarding `O=C(OCc1nc2ccccc2s1)c1ccccc1O`, the Potency result was “inactive”.

With `COc1cccc(CN2CC(C(=O)N3CCSCC3)CCC2=O)c1` (stereo not drawn), the Potency entry was “inactive”.

As to `N#Cc1c(N)n(CCNC(=O)c2cccs2)c2nc3ccccc3nc12`, the Potency result was “inactive”.

`COc1cc2c(cc1OC)C(C)N(S(=O)(=O)c1cnc(Cl)c(Cl)c1)CC2` (stereo not drawn): the Potency is 12.6 µM (active).

In the case of `CCC1CCCCN1CCCNC(=O)c1cc2c(Cl)nc3ccccc3c2s1` (stereo not drawn), the Potency is 31.6 µM (active).

In the case of `CCOc1ccccc1NC(=O)c1ccc2c(O)c(S(=O)(=O)c3ccccc3)c(O)nc2c1`, the Potency result was “inactive”.

As for `Cc1ccsc1C(=O)N1CCN(c2ccccn2)CC1`, the Potency entry is “inactive”.

For the compound `CN(C)C(=O)CCc1ccc2c3c([nH]c2c1)[C@]1(CCC2CCCC2)[C@@H](C(=O)N2CCOCC2)C[C@H](CC(=O)NCCC2=CCCCC2)C(=O)N1CC3`, the Potency is 35.5 µM (active).

For `CSCCC(NC(=O)COc1ccccc1)C(=O)N(C)Cc1c(F)cccc1Cl` (stereo not drawn), the Potency entry is “inactive”.

For the compound `O=c1cc(CN2CCOCC2)c2cc(Cl)c(O)cc2o1`, the Potency result is “inactive”.

`N#CCC(=O)N/N=C/c1cc(-c2ccccc2)n(-c2ccc(Cl)cc2)c1-c1ccccc1`: the Potency result was “inactive”.

As for `CC(C)c1ccc(NC(=O)Nc2nc(C(C)N)cs2)cc1` (stereo not drawn), the Potency was 35.5 µM (active).

For the compound `COc1ccc(-c2cc(C(F)F)n3ncc(C(=O)Nc4cc(C)on4)c3n2)cc1`, the Potency result is “inactive”.

`COc1ccc(NC(=O)c2c(NC(=O)CCC(=O)O)sc3c2CCCCC3)cc1`: the Potency result is “inactive”.

With `Cc1cccc(COC[C@H](CC(C)C)N2CCN(C(=O)c3ccc(C(C)(C)C)cc3)CCC2=O)c1`, the Potency was 39.8 µM (active).

For `COc1ccc(C2C=C(c3ccc(Cl)cc3)Nc3nc(NC(=O)CCC(=O)O)nn32)cc1` (stereo not drawn), the Potency result was “inactive”.

Take `CCCCC[C@@H](C)N1C[C@@H](COCc2ccccc2)Oc2cc(N3CC[C@H](N(C)C)C3)ccc2S1(=O)=O`: the Potency is 31.6 µM (active).

On to `Cc1cc(C)cc(-n2c(SCC(N)=O)nc3c(oc4ccccc43)c2=O)c1`, for which the Potency is 22.4 µM (active).

As to `CCCn1c(SCc2nc(-c3ccccc3C)no2)nnc1-c1ccc(Cl)cc1`, the Potency is 39.8 µM (active).

As for `O=C(Nc1ccc(Cl)cc1)c1cnn2c1NC(c1ccccc1)=CC2c1ccccc1` (stereo not drawn), the Potency entry was “inactive”.

For the compound `CCCCC(=O)Nc1nn(CC)c2nc3c(C)cccc3cc12`, the Potency result was “inactive”.

With `CCCN(CCC)CCCNC(=O)c1cc2c(=O)n(CC)c3ccccc3c2s1`, the Potency result was “inactive”.

As for `Cc1cc(C)c2nc3nc(C)c(C)cc3c(N)c2c1`, the Potency entry was “inactive”.

With `CCCCC[C@@H](/C=C/C1C(=O)C=C[C@H]1C/C=C\CCCC(=O)OC)OC(C)=O` (stereo partly drawn), the Potency is 35.5 µM (active).

Consider `Cc1ccc2nc3c(cc(C(=O)NCC4CCCO4)c(=N)n3CC3CCCO3)c(=O)n2c1` (stereo not drawn), for which the Potency entry was “inactive”.

Turning to `CCN(CC)c1ccc2cc(NC(=O)CCC(=O)O)c(=O)oc2c1`, the Potency result is “inactive”.

Regarding `Cn1c(C(=O)O)cc2c(=O)n3ccccc3nc21`, the Potency result is “inactive”.

For `OCCCc1nc2n(n1)C(c1ccccc1)C=C(c1ccccc1)N2` (stereo not drawn), the Potency result was “inactive”.

In the case of `COc1ccc(-c2cc(C(=O)Nc3ccc(C(N)=O)cc3)c3ccccc3n2)cc1OC`, the Potency result was “inactive”.

Consider `COc1ccc(C2CC(c3cccc(Br)c3)=NN2c2ccc(S(N)(=O)=O)cc2)cc1` (stereo not drawn), for which the Potency result was “inactive”.

Regarding `COCc1cc(C)nc2sc(C(=O)Nc3ccccc3Br)c(N)c12`, the Potency entry was “inactive”.

As to `COc1ccc(OC)c(/C=C2\Oc3cc(OCC(=O)N4CCC(C(=O)O)CC4)ccc3C2=O)c1`, the Potency result was “inactive”.

Turning to `O=C(C[C@H]1C/C=C\C[C@@H](NC(=O)OCC2c3ccccc3-c3ccccc32)C(=O)O[C@@H](c2ccccc2)CNC1=O)N[C@H](CO)Cc1ccccc1`, the Potency is 31.6 µM (active).

Take `COC(=O)c1cc2nc(-c3ccc(C)cc3)cc(C(F)(F)F)n2n1`: the Potency entry was “inactive”.

On to `CN(C(=O)c1ccc(NC(=O)c2ccco2)cc1)c1ccccc1`, for which the Potency was 7.08 µM (active).

With `CCN(C(=O)c1cc2c(=O)n3ccccc3nc2s1)C1CCCCC1`, the Potency entry was “inactive”.

Turning to `Cc1cc(NCCCOC(C)C)n2c(nc3ccccc32)c1C#N`, the Potency entry is “inactive”.

For the compound `CN1CCN(S(=O)(=O)c2ccc(NC(=O)COc3ccccc3)cc2)CC1`, the Potency entry was “inactive”.

In the case of `CCN(CC(=O)NCc1ccc(F)cc1)C(=O)/C=C/c1cccs1`, the Potency entry was “inactive”.

Take `COc1ccc(Cl)cc1NC(=O)C(OC)c1ccccc1` (stereo not drawn): the Potency result is “inactive”.

`CC(C)C(C)NC(=O)CSc1nnc(-c2c[nH]c3ccccc23)o1` (stereo not drawn): the Potency result was “inactive”.

Turning to `CN(C)c1ccc(/C=N/NC(=O)c2nnn(-c3nonc3N)c2COc2ccc(F)cc2)cc1`, the Potency result is “inactive”.

In the case of `Nc1c(C(=O)NCc2ccc(Cl)cc2)sc2nc3c(c(C(F)(F)F)c12)CCC3`, the Potency result is “inactive”.

On to `Cc1occc1-c1nnc(SCC(=O)NC2CCCCC2)o1`, for which the Potency entry was “inactive”.

Consider `CNc1cncc(-c2ccc(S(C)(=O)=O)cc2)n1`, for which the Potency entry was “inactive”.

`O=C(CN(c1ccc(Br)cc1)S(=O)(=O)c1ccc(Cl)c([N+](=O)[O-])c1)NCC1CCCO1` (stereo not drawn): the Potency is 31.6 µM (active).

Turning to `CCOC(=O)c1sc(-c2ccc(C(F)(F)F)cc2)nc1O`, the Potency result is “inactive”.

As for `Cc1nc2ccc(Cl)cn2c1[N+](=O)[O-]`, the Potency result is “inactive”.

With `CCOc1ccc(S(=O)(=O)NCC(c2ccc3c(c2)OCO3)N2CCN(C)CC2)cc1` (stereo not drawn), the Potency entry is “inactive”.

As for `COc1cccc(C2NC(=O)CCC2[N+](=O)[O-])c1` (stereo not drawn), the Potency result was “inactive”.

Consider `S=C1SCN(Cc2cccnc2)CN1Cc1cccnc1`, for which the Potency is 13.4 µM (active).

As to `CCCN1CCN(c2ncnc3sc(C(=O)Nc4ccc(C(C)C)cc4)c(C)c23)CC1`, the Potency is 31.6 µM (active).

For `COc1ccccc1/N=c1\oc2cc(O)ccc2cc1C(N)=O`, the Potency entry was “inactive”.

For `Cc1ccc(NC(=O)C2CC(=O)N(C(C)C)C2)cc1C` (stereo not drawn), the Potency result is “inactive”.

Take `CCOc1ccc(-c2nc(O)c3c(-c4cccs4)csc3n2)cc1`: the Potency result was “inactive”.

For the compound `CCn1c(=N)c(C(=O)NC)cc2c(=O)n3cccc(C)c3nc21`, the Potency result is “inactive”.

For the compound `O=c1[nH][nH]c(=O)c2c(NS(=O)(=O)c3ccccc3)cccc12`, the Potency entry was “inactive”.

In the case of `NC(=O)c1sc2nc(-c3ccccc3)ccc2c1N`, the Potency entry is “inactive”.

As to `CCC1=Nc2cc(C(=O)N3CCC(C)CC3)ccc2Sc2ccc(C)cc21`, the Potency is 28.2 µM (active).

On to `COc1ccc(CNCc2c(O)c(Cl)cc3c(C)c(C)c(=O)oc23)c(OC)c1`, for which the Potency entry is “inactive”.

For `CN(C)c1ccc(/C=C/C(=O)c2ccc3c(c2)OCO3)cc1`, the Potency result was “inactive”.

In the case of `Nc1[nH]c(C(=O)c2ccccc2)c(-c2ccc(F)cc2)c1C(=O)NCCc1c[nH]c2ccccc12`, the Potency is 39.8 µM (active).

For `CCN=C(S)N1CCN(S(=O)(=O)c2ccc(C)c(C)c2)CC1`, the Potency result was “inactive”.

On to `COc1cc2oc(=O)cc(-c3ccc(-c4ccc(N(C)C)cc4)cc3)c2c(OC)c1OC`, for which the Potency entry was “inactive”.

As for `O=C1C(Cl)=C(NC2CCCCC2)C(=O)N1Cc1ccccc1`, the Potency entry was “inactive”.

In the case of `OC(CNc1ccnc2cc(Cl)ccc12)CNC1CCCCC1` (stereo not drawn), the Potency was 39.8 µM (active).

With `O=C(O)c1ccc(NC2=C/C(=N/S(=O)(=O)c3cccs3)c3ccccc3C2=O)cc1`, the Potency was 22.4 µM (active).

Regarding `COc1cccc(Cc2nc3ccccc3nc2SCC(=O)NCCc2ccccc2)c1`, the Potency is 35.5 µM (active).

Consider `COc1ccc(-c2cc3ccc(O)c(CN4CCCCC4C)c3oc2=O)cc1OC` (stereo not drawn), for which the Potency entry was “inactive”.

As to `Cn1c(=O)c([N+](=O)[O-])c(Cl)c2ccccc21`, the Potency is 29.9 µM (active).

Turning to `Cc1ccc(S(=O)(=O)c2cc3c(=O)n4ccccc4nc3n(Cc3ccco3)c2=N)cc1`, the Potency result is “inactive”.

For `COc1cc(/C=C(\C#N)c2nc3ccccc3[nH]2)cc(Br)c1OCc1ccccc1`, the Potency result is “inactive”.

In the case of `COC(=O)c1c(NC(=O)c2ccc(S(=O)(=O)N3CCCCC3C)cc2)sc2c1CCN(C(C)C)C2` (stereo not drawn), the Potency entry was “inactive”.

For the compound `Cc1ccc2nc3c(cc(C(=O)NC4CCCC4)c(=N)n3C3CCCCC3)c(=O)n2c1`, the Potency entry was “inactive”.

In the case of `CC(=O)O[C@@H]1C[C@H]2C(C)(C)C(=O)C=C[C@]2(C)[C@H]2CC[C@@]3(C)[C@H](c4ccoc4)OC(=O)[C@H]4O[C@]43[C@@]21C`, the Potency is 31.6 µM (active).

With `O=C(CSc1ccccc1)N1CCN(C(=O)c2ccco2)CC1`, the Potency entry was “inactive”.

Take `COc1ccc([C@H]2C[C@@H](O)[C@H](n3cc(COC(=O)c4ccccc4)nn3)CN2CC2CCCCC2)cc1`: the Potency is 28.2 µM (active).

Turning to `CCn1c(/C=C/c2ccc(O)cc2)nc2ccccc2c1=O`, the Potency entry was “inactive”.

For `O=C(Nc1nnc(-c2cccs2)o1)c1cccc(Oc2ccccc2)c1`, the Potency is 28.2 µM (active).

In the case of `COc1cccc(Nc2nc(C(N)C3CCCCC3)cs2)n1` (stereo not drawn), the Potency is 39.8 µM (active).

As to `Nc1c(C(=O)Nc2ccccc2)sc2nc(N3CCOCC3)c3c(c12)CCCC3`, the Potency result was “inactive”.

With `CC(C)Cn1nc(NC(=O)c2cccc(Cl)c2)c2cc3ccccc3nc21`, the Potency result is “inactive”.
